Data from ChEMBL document CHEMBL4513149, “CO-ADD screening of MMV (CH) - MMV compounds” (2021).
Potency and affinity values are given separately.

Legend:
[1] = test system: Staphylococcus aureus; settings: Concentration 20 uM; ASSAY_TEST Inhibition of Bacterial Growth; detection method Absorption (OD600); MEDIA CAMHB; plate type 384well; NBS; CORNING #3640; time 18 hr
[2] = test system: Escherichia coli; settings: Concentration 20 uM; ASSAY_TEST Inhibition of Bacterial Growth; detection method Absorption (OD600); MEDIA CAMHB; plate type 384well; NBS; CORNING #3640; time 18 hr

SMILES | Inhibition [1] | Inhibition [2]
CC(C)/N=c1\cc2n(-c3ccc(Cl)cc3)c3ccccc3nc-2cc1Nc1ccc(Cl)cc1 [CLOFAZIMINE] | 59.44% | 9.66%
c1coc(CNc2nc(N3CCCCC3)nc3ccccc23)c1 | 13.52% | 5.17%
NC(=O)c1cc(Br)ccc1OCCOc1ccccc1 | 12.29% | -2.13%
CCCS(=O)(=O)N1CCC(CO)(Cc2ccccc2C(F)(F)F)CC1 | 8.25% | -1.16%
CCCCN(CCCC)c1c(C#N)cc(S(=O)(=O)Nc2ccccc2)cc1C#N | 3.78% | -2.29%
CCOc1ccccc1NC(C)C(=O)Nc1cc(C(F)(F)F)ccc1N1CCOCC1 (stereo not given) | 15.12% | 7.27%
COc1ccc(-c2cnc3ccc(NCc4ccc(S(N)(=O)=O)cc4)nn23)cn1 | 19.01% | 10.16%
Cn1ncc2c(N3CCOCC3)nc(NCCc3c[nH]c4ccccc34)nc21 [TDR79432] | 12.92% | -1.67%
CC1CS(=O)(=O)CCN1/N=C/c1ccc([N+](=O)[O-])o1 (stereo not given) [NIFURTIMOX] | 33.42% | 6%
COc1cncc(-c2cncc(N3CCN(c4ccncc4)CC3)n2)c1 | 18.85% | 13.61%
Cc1nnc(NCc2cccc(Cl)c2)c2ccccc12 | 21.63% | 9.19%
CC1=Nc2ccc(Cl)cc2C(c2ccccc2)N1CCNC(=O)CN(C)C (stereo not given) | 20.65% | 6.95%
O=C(NC1CC1)c1ccc(CSCc2ccccc2Cl)o1 | 11.19% | -1.44%
CC(=O)Nc1ccc(NC(=O)c2cc(-c3cc(Cl)ccc3O)n[nH]2)cc1 | 5.62% | 10.03%
Brc1c(-c2ccc3c(c2)OCO3)nc2ncccn12 | 14.85% | 5.08%
COc1cc(C(F)(F)F)nc2ccc(C)c(N)c12 | 15.64% | 5.11%
CC1CCCCN1C(=O)NCCc1coc(-c2ccc(F)cc2)n1 (stereo not given) | 23.75% | 7.62%
COc1cccn2c(C(=O)N3CCCCC3)c(C(F)(F)F)nc12 | 18.98% | -2.18%

SMILES | Inhibition [1] | Inhibition [2]
CNc1nnc(Sc2cnn(-c3ccccc3)c(=O)c2Cl)s1 | 17.43% | -7.26%
FC(F)(F)c1ccc(N(c2cccnc2)C2CCN(c3ccc(C(F)(F)F)cn3)CC2)cc1 | 14.25% | 5.86%
COc1cccc2c(C)nc(N=C(N)N)nc12.O=C(O)C(F)(F)F.O=C(O)C(F)(F)F | 15.44% | 7.95%
CNC(=O)C1Cc2ccccc2N1C(=O)Cc1ccc(F)cc1 (stereo not given) | 16.81% | 5.31%
COc1ccc(C2=NN(C3CCCCCC3)C(=O)[C@@H]3CC=CC[C@H]23)cc1OCCCCOc1ccc(-c2nnn[nH]2)cc1 | 53.58% | 1.88%
CN(C)c1cc(NC(=O)Nc2ccccc2)c2ccccc2n1 | 12.79% | 6.08%
O=C(NC1=NCCS1)c1sc2cc(F)ccc2c1Cl | 2.69% | -4.46%
Cc1ccc(S(=O)(=O)n2cc(-c3ccnc(N)c3)c3cc(Br)cnc32)cc1 | 9.7% | -3.65%
O=C(NCc1ccoc1)N1CCN(Cc2ccc3c(c2)OCO3)CC1 | 17.61% | 3.25%
O=C(N[C@H](Cc1ccccc1)C(=O)Nc1ccccc1N1CCOCC1)c1cccs1 | 14.16% | 8.05%
Cc1nc(-c2cccc(NCc3ccccc3)c2)[nH]c1C | 19.75% | 6.38%
CC(C)(C)c1cc(C(=O)N2CCN(c3nccnc3C#N)CC2)n(Cc2ccccc2)n1 | 20.75% | 10.32%
Cc1nnc(NC(=O)c2cn(-c3ccccc3)nc2-c2ccccc2C)o1 | 8.57% | 8.61%
NC(=O)c1cc(-c2ccsc2)ccc1OCCOc1ccccc1 | 14.87% | 5.41%
O=C(NCc1ccco1)N1CCN(Cc2ccc(Cl)s2)CC1 | 6.8% | -3.38%
CN1CCN(c2nccc3[nH]c(-c4cccc(F)c4)cc23)CC1 | 12.79% | 3.68%
CC(C)(C)OC(=O)N1CCN(c2nccc(-c3ccc(-c4ccc(Cl)cc4)s3)n2)CC1 | 15.85% | 9.45%
